IL1B secr inh – qHTS for Inhibitors of Inflammasome Signaling: IL-1-beta AlphaLISA Primary Screen. THP-1 LPS/ATP IL-1B secretion, AlphaLISA, 16 h; hits give low values. activity change, % at 57.5 µM. 4.7% of 360,000 active. AID 743279, 2014; in the data active = activity change below about -50%; inconclusive = mostly about -30% to -49%
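THP-1 cells pretreated 1 hr with compounds (up to 57.5 uM final), then stimulated with LPS (250 ng/mL final) plus ATP (1.25 mM final); secreted IL-1B measured by AlphaLISA after 16 hr, decreased signal indicating inhibition.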
DT40 TDP1 no CPT – qHTS for Inhibitors of human tyrosyl-DNA phosphodiesterase 1 (TDP1): qHTS in cells in absence of CPT | DT40 Tdp1-/- hTDP1 cells, no CPT, ATP luminescence, 48 h | 15% of 420,000 active | Potency, µM (series often up to 46.2 µM), actives largely listed as inhibitors; note: nearly all actives have a fitted effect of over 55% in size
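Chicken DT40 Tdp1-/- cells complemented with human TDP1, screened without camptothecin (DMSO vehicle only), 400 cells/well. Compounds pin-transferred, cells incubated at 37 °C for at least 48 hr. Growth read as ATP-dependent luminescence (CellTiter-Glo, 30 min at RT).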
TDP1 cell CPT – qHTS for Inhibitors of human tyrosyl-DNA phosphodiesterase 1 (TDP1): qHTS in cells in presence of CPT; AID 686979, 2013; 12% of 420,000 active; Potency, µM (series often up to 46.2 µM), usual class: inhibitors; chicken DT40 Tdp1-/-;hTDP1 cells + 20 nM CPT, ATP luminescence, 48 h; note: nearly all actives have a fitted effect of over 55% in size
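Chicken DT40 Tdp1-/- cells stably complemented with human TDP1 were seeded at 400 cells/well in medium containing 20 nM camptothecin, exposed to pin-transferred compounds, and grown at 37 °C for at least 48 hr. Viability was read as ATP luminescence.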
Six1-Eya2 inh – qHTS Assay for Inhibitors of the Six1/Eya2 Interaction. 0.56% of 360,000 active. AlphaScreen GST-Six1/His-Eya2 binding, biochemical; hits give low values. activity change, % (test concentration not listed); in the data active = activity change below about -65%; inconclusive = mostly about -30% to -63%
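Homogeneous AlphaScreen proximity assay pairing GST-Six1 with His-tagged Eya2 (added as 5X mix: 250 nM and 500 nM) in 50 mM Tris pH 8.0, 300 mM NaCl, 1 mM TCEP. Glutathione donor and nickel acceptor beads; 1 h, 37 °C, dark.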
CtBP-E1A blk – qHTS Assay for Inhibitors of the CtBP/E1A Interaction; CtBP / adenovirus E1A interaction (AlphaScreen); AlphaScreen GST-E1A/His-CtBP binding, 1536-well; hits give low values; activity change, % (no concentration beside the values); 0.49% of 340,000 active; in the data active = activity change below about -65%; inconclusive = mostly about -30% to -63%
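GST-E1A and His-tagged CtBP (125 nM each as 5X stock) were preincubated with pin-transferred compound for 2 h at 37 °C in the dark, then glutathione donor and nickel acceptor beads were added for 1 h before AlphaScreen reading.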
TDP1 inh – qHTS Assay for Inhibitors of Tyrosyl-DNA Phosphodiesterase (TDP1) | recombinant TDP1, AlphaScreen DNA substrate cleavage | 0.28% of 350,000 active | Potency, µM (titrated, usually from 130 µM), usual class: inhibitors | Tyrosyl-DNA phosphodiesterase 1 (Homo sapiens), Q9NUW8; note: nearly all actives have a fitted effect of over 40% in size
Target sequence (Q9NUW8 whole entry, looked up): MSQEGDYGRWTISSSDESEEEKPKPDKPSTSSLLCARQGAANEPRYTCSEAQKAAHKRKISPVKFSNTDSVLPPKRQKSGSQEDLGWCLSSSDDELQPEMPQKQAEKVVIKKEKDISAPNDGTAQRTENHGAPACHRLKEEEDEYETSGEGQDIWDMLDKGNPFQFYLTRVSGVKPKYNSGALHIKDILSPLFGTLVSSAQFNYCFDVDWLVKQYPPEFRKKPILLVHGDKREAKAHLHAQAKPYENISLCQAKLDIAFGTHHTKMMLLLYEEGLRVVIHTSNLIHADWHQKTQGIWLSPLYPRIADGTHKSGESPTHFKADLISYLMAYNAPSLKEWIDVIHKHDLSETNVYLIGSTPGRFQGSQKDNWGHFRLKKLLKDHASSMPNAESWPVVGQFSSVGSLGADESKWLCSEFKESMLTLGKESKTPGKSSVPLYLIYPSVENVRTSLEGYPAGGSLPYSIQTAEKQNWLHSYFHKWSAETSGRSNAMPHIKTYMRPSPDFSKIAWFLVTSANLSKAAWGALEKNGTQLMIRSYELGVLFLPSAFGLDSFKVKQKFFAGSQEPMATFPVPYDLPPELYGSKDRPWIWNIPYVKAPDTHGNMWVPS
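E. coli-derived human Tdp1, 1 nM final. Cpd preinc 15 min RT; substrate 15 nM final, 5 min RT; AS bead mix 10 ug/ml final, 10 min RT. Signal loss = tyrosine-FITC cleavage. No-enzyme wells = max signal.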
Each line names hits and unclear results; the compound was inactive in the other large screens. Sampled rows, rich in hits. Any-hit rate of the full collection: about 18%. Unless noted, calls come from the whole dose curve; as a rule, active = well fitted curve in the direction sought with a large enough effect; inconclusive = small, poorly fitted or top-dose-only effect, or another doubt; inactive = no such curve, though single readings can be large; an effect the other way counts as inactive or inconclusive.

Cc1cc(C(=O)C(=O)N(C)C)c(C)n1-c1ccc(Cl)c(Cl)c1	DT40 TDP1 no CPT 21µM, TDP1 cell CPT inconclusive (no result: CtBP-E1A blk)
CC(C)CC1C(=O)N(Cc2cn(CCC3OCCO3)nn2)CCS(=O)(=O)N1Cc1ccc(-c2ccc(Cl)c(Cl)c2)cc1 (centres undefined)	DT40 TDP1 no CPT 5.2µM, TDP1 cell CPT 8.2µM (no result: TDP1 inh)
O=C(CCCN1C(=O)/C(=C/c2ccccc2Cl)SC1=S)NNC(=O)c1ccncc1	IL1B secr inh inconclusive, DT40 TDP1 no CPT inconclusive, TDP1 cell CPT inconclusive
O=C(NO)c1ccc(C(=O)N(C2CCCCC2)C2CCCCC2)cc1	DT40 TDP1 no CPT 20.6µM, TDP1 cell CPT 16.4µM
COc1ccc(N2CCN(CCS(=O)(=O)c3cc(Cl)ccc3Cl)CC2)cc1	DT40 TDP1 no CPT inconclusive, TDP1 cell CPT inconclusive, Six1-Eya2 inh inconclusive
CC(C)(Oc1ccc(Cl)cc1)C(=O)Nc1ccc(-c2nc3ncccc3o2)cc1	DT40 TDP1 no CPT 18.4µM, TDP1 cell CPT 16.4µM (no result: IL1B secr inh, Six1-Eya2 inh, CtBP-E1A blk)
C[C@@H]1CN([C@@H](C)CO)C(=O)c2cc(NS(=O)(=O)c3cccs3)ccc2O[C@H]1CN(C)Cc1ccc(C(F)(F)F)cc1	IL1B secr inh -63.3, DT40 TDP1 no CPT 25.9µM, TDP1 cell CPT inconclusive
O=c1c2ccccc2nc(SCc2cn3ccsc3n2)n1-c1ccccc1	none
COCC(C)n1c(SCc2ccc(C(=O)OC)cc2)nc2ccccc2c1=O (centres undefined)	DT40 TDP1 no CPT 9.2µM, TDP1 cell CPT 12µM
Cc1ccc(-n2nc3c(=O)n(CCCC(=O)NC(C)c4ccccc4)nc(C)c3c2C)cc1 (centres undefined)	DT40 TDP1 no CPT inconclusive (no result: IL1B secr inh, Six1-Eya2 inh, CtBP-E1A blk)
Nc1ccc(Nc2ccncc2[N+](=O)[O-])cc1	none
O=C(COC(=O)/C=C/c1cccc(F)c1)NNC(=O)c1ccccc1	none
CC(=O)c1cn(CC(=O)NCc2ccco2)c2ccccc12	DT40 TDP1 no CPT inconclusive, TDP1 cell CPT inconclusive
CC(=O)Nc1nc2ccccc2n1CCOc1ccccc1Cl	DT40 TDP1 no CPT 15µM, TDP1 cell CPT inconclusive
Cc1ccccc1CNC(=O)c1ccc(NC(=O)c2nsc3ccccc23)cc1	DT40 TDP1 no CPT 11.6µM, TDP1 cell CPT 14.6µM (no result: IL1B secr inh, Six1-Eya2 inh, CtBP-E1A blk)
Cc1nc(NC(=O)c2ccccc2)sc1-c1csc(Nc2ccc(Cl)cc2)n1	none (no result: IL1B secr inh, DT40 TDP1 no CPT, TDP1 cell CPT, Six1-Eya2 inh, CtBP-E1A blk)
COC(=O)c1ccc(CSc2nc3sc(C)c(C)c3c(=O)[nH]2)cc1	none (no result: CtBP-E1A blk, TDP1 inh)
CC1CCN(c2ccc(S(=O)(=O)N3CCC(C)CC3)cc2N)CC1	DT40 TDP1 no CPT 16µM, TDP1 cell CPT 21µM
CCn1c2ccccc2c2cc(NC(=O)CN3CCCC3)ccc21	IL1B secr inh -69.4
CCc1cccc(NC(=O)c2c(C)oc3nc(C)nc(N4CCCC4)c23)c1	none (no result: IL1B secr inh, Six1-Eya2 inh, CtBP-E1A blk)
C/C(=N/Nc1nc(C)c(C)s1)c1cccc([N+](=O)[O-])c1	DT40 TDP1 no CPT 23.1µM, TDP1 cell CPT 14.6µM (no result: CtBP-E1A blk, TDP1 inh)
CCOC(=O)c1c(C)oc2nc(C)nc(N3CCN(c4ccccc4F)CC3)c12	DT40 TDP1 no CPT 7.3µM, TDP1 cell CPT 15µM (no result: IL1B secr inh, Six1-Eya2 inh, CtBP-E1A blk)
Cc1ccc(C2CC(=O)n3nc(-c4cccc(C)c4)nc3S2)cc1 (centres undefined)	none (no result: IL1B secr inh, Six1-Eya2 inh, CtBP-E1A blk)
CCn1cc(S(=O)(=O)c2ccc(C)cc2)[nH]c1=O	none
COc1cc2c(cc1OC)C(c1ccc(OC)c(OC)c1OC)CC(=O)N2 (centres undefined)	none
